In PubChem BioAssay (EPA / NIEHS):
“And” between values parts separate entries of the source, which are not always exact repeats. Equal values may be shown once. A structure can be active in one record and inactive in another. The source made the active and inactive calls. Rule for the calls: active = hit-call score of the fitted dose curve at least 0.9, where 1 is the maximum; inactive = score below 0.9.

Assays:
[1] = target: Transcription factor E2F1 (Homo sapiens) (UniProt Q01094); test: ATG_E2F_CIS: Attagene CIS-FACTORIAL HepG2 Assay for human E2F Transcription Factor 1 (AID 2282935); conditions: HepG2 Attagene cis-reporter, E2F reporter RNA transcripts; actives raise or lower the signal
Sequence of Transcription factor E2F1 (Homo sapiens) (Q01094 whole entry, looked up): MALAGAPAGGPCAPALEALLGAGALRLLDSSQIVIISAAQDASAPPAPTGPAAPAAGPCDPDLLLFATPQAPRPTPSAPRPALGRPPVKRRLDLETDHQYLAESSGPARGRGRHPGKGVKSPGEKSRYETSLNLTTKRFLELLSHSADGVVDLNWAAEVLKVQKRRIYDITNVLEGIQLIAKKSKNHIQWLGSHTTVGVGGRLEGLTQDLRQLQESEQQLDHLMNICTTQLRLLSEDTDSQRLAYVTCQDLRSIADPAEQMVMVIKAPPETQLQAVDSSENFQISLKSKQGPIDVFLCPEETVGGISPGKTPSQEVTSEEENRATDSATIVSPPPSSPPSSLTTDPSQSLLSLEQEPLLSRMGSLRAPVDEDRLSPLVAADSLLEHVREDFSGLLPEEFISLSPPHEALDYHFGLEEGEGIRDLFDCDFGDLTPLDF
Procedure, shortened: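 In this cis-factorial format, endogenous factor activity drives transfected reporters in HepG2; transcripts collected at 24 h are quantified by fluorescence after RT-PCR and capillary separation.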

[2] = ATG_E_Box_CIS: Attagene CIS-FACTORIAL HepG2 Assay for human Enhancer Box (E-box) (AID 2282936); conditions: HepG2 E-box cis-reporter transcription, actives raise or lower the signal
Procedure, shortened: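 Measured 24 h post-dosing in HepG2 cells transfected with multiple cis-regulated reporter units, signal being reporter mRNA induction detected by fluorescent RT-PCR with capillary electrophoresis; gain or loss fitted against DMSO.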

[3] = ATG_M_61_CIS: Attagene CIS-FACTORIAL HepG2 Assay for M61 Transcription Factor (Internal Marker) (AID 2282937); conditions: HepG2 Attagene CIS-FACTORIAL M61 internal marker reporter; actives raise or lower the signal
Procedure, shortened: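 HepG2 cells transiently transfected with multiplexed cis-promoter reporter units reporting endogenous transcription factor activity, measured 24 h after dosing. Reporter mRNA quantified by RT-PCR and capillary electrophoresis; bidirectional fit against DMSO baseline.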

[4] = ATG_EGR_CIS: Attagene CIS-FACTORIAL HepG2 Assay for human Early Growth Response 1 (EGR1) (AID 2282938); conditions: HepG2 Attagene CIS-FACTORIAL EGR reporter mRNA; actives raise or lower the signal
Procedure, shortened: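 HepG2 cells transiently transfected with cis-element-driven multiplexed reporter units, dosed for 24 h. EGR1-element reporter mRNA quantified by RT-PCR, 6-FAM labelling, HpaI digestion and capillary electrophoresis; bidirectional fit versus DMSO.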

[5] = ATG_M_19_CIS: Attagene CIS-FACTORIAL HepG2 Assay for M19 Transcription Factor (Internal Marker) (AID 2282939); conditions: HepG2 Attagene CIS-FACTORIAL M19 internal marker reporter; actives raise or lower the signal
Procedure, shortened: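 Signals come from fluorescence of labelled reporter-specific PCR fragments resolved by capillary electrophoresis, following 24 h treatment of HepG2 cells transfected with cis-promoter reporter units; activity was fitted in both directions relative to DMSO.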

[6] = ATG_ERE_CIS: Attagene CIS-FACTORIAL HepG2 Assay for Estrogen Response Element (ERE) (AID 2282940); conditions: HepG2 ERE cis-reporter, Attagene RNA transcript; actives raise or lower the signal
Procedure, shortened: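 Fluorescence of capillary-separated, FAM-labelled reporter cDNA fragments indicates reporter mRNA levels in HepG2 cells exposed to chemicals for 24 h. Transient transfection with cis-regulated units; data fitted in both directions against DMSO.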

[7] = ATG_Ets_CIS: Attagene CIS-FACTORIAL HepG2 Assay for human Erythroblast Transformation Specific (ETS) (AID 2282941); conditions: HepG2 ETS cis-reporter transcription, actives raise or lower the signal
Procedure, shortened: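 RT-PCR/capillary electrophoresis fluorescence read-out of reporter mRNA; HepG2 transient multi-reporter transfection; 24 h compound exposure; gain or loss of signal fitted bidirectionally relative to DMSO.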

[8] = target: Hepatocyte nuclear factor 3-beta (Homo sapiens) (UniProt Q9Y261); test: ATG_FoxA2_CIS: Attagene CIS-FACTORIAL HepG2 Assay for human Forkhead box A2 (FOXA2) (AID 2282942); conditions: HepG2 cis-reporter transcription factor activity, 24 h; actives raise or lower the signal
Sequence of Hepatocyte nuclear factor 3-beta (Homo sapiens) (Q9Y261 whole entry, looked up): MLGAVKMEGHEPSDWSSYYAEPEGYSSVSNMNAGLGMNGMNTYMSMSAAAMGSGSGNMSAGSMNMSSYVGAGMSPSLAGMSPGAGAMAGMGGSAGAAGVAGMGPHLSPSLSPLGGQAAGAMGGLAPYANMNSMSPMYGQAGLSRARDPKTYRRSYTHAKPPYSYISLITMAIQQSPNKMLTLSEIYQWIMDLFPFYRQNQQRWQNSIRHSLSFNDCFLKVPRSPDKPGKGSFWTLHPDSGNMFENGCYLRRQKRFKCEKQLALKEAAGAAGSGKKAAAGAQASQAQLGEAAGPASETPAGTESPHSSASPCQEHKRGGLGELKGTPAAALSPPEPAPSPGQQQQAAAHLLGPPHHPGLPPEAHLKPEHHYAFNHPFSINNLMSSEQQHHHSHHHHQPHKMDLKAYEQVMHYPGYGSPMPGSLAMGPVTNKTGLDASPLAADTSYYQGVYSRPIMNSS
Procedure, shortened: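 HepG2 transiently transfected with a multiplexed cis-promoter reporter library read endogenous FOXA2 activity. After 24 h compound exposure, reporter mRNA was quantified by RT-PCR, HpaI digestion and capillary electrophoresis. Bidirectional fit against DMSO.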

[9] = ATG_FoxO_CIS: Attagene CIS-FACTORIAL HepG2 Assay for human Forkhead box O (FoxO) (AID 2282943); conditions: HepG2 Attagene cis-reporter, FoxO element, mRNA; actives raise or lower the signal
Procedure, shortened: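 HepG2 cells transiently transfected with cis-promoter-driven multiple reporter transcription units; 24 h after chemical dosing, reporter mRNA quantified by RT-PCR, fluorescent primer extension, HpaI digestion and capillary electrophoresis. Bidirectional fitting versus DMSO baseline.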

[10] = ATG_GATA_CIS: Attagene CIS-FACTORIAL HepG2 Assay for human GATA Binding Protein (AID 2282944); conditions: HepG2 GATA cis-element reporter, Attagene multiplex mRNA; actives raise or lower the signal
Procedure, shortened: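 After transfecting HepG2 cells with multiple cis-regulated reporter units, chemicals are dosed for 24 h; isolated RNA undergoes RT-PCR and fluorescent labeling before capillary electrophoresis, with activity expressed against DMSO.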

[11] = ATG_GLI_CIS: Attagene CIS-FACTORIAL HepG2 Assay for human Zinc Finger Protein GLI1 (AID 2282945); conditions: HepG2, Attagene cis-factorial reporter mRNA, GLI element; actives raise or lower the signal
Procedure, shortened: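 HepG2 cells transiently transfected with cis-promoter multiplexed reporter units report endogenous transcription factor activity. After 24 h chemical exposure, reporter mRNA was quantified by RT-PCR, 6-FAM labelling, HpaI digestion and capillary electrophoresis, with bidirectional fitting against DMSO.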

[12] = target: Bile acid receptor (Homo sapiens) (UniProt Q96RI1); test: ATG_IR1_CIS: Attagene CIS-FACTORIAL HepG2 Assay for human Nuclear Receptor Subfamily 1 Group H Member 4 (NR1H4), IR1 submotif (AID 2282946); conditions: IR1 reporter transcription, actives raise or lower the signal
Sequence of Bile acid receptor (Homo sapiens) (Q96RI1 whole entry, looked up): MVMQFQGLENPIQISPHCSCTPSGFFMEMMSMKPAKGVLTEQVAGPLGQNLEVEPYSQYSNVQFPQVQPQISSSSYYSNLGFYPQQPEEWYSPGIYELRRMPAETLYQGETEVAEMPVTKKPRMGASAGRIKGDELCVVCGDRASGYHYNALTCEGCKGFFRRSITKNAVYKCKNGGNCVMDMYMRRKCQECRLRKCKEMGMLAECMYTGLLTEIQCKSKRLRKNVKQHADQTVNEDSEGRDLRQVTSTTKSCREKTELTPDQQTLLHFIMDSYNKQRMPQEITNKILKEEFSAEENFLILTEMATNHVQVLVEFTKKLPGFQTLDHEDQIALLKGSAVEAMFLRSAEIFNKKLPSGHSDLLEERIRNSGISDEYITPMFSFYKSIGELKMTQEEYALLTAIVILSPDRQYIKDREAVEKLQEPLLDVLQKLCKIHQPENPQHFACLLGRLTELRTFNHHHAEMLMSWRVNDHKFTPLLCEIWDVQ
Procedure, shortened: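 Readout: reporter transcript levels by RT-PCR with fluorescent capillary electrophoresis, from HepG2 cells transiently transfected with multiplexed cis-regulated reporters and dosed 24 h. Gain- or loss-of-signal fitted versus DMSO negative control.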

[13] = ATG_GRE_CIS: Attagene CIS-FACTORIAL HepG2 Assay for human Glucocorticoid Response Elements (GRE) (AID 2282947); conditions: HepG2 GRE cis-reporter, Attagene multiplex mRNA; actives raise or lower the signal
Procedure, shortened: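 HepG2, transient cis-reporter transfection, 24 h. Reporter mRNA: RT-PCR then CE, fluorescence. Fit both directions vs DMSO.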

[14] = ATG_ISRE_CIS: Attagene CIS-FACTORIAL HepG2 Assay for human Interferon Regulatory Factor 1 (IRF1) binding to an Interferon-Stimulated Response Element (ISRE) (AID 2282948); conditions: HepG2 ISRE cis-reporter (Attagene), mRNA transcription readout; actives raise or lower the signal
Procedure, shortened: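 Read-out: fluorescent RT-PCR products resolved by capillary electrophoresis, reporting endogenous transcription factor activity via ISRE-driven reporter mRNA in transfected HepG2 cells dosed for 24 h; gain or loss fitted relative to DMSO.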

[15] = ATG_M_32_CIS: Attagene CIS-FACTORIAL HepG2 Assay for M32 Transcription Factor (Internal Marker) (AID 2282949); conditions: HepG2 Attagene cis-factorial M32 reporter, mRNA; actives raise or lower the signal;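 note: background control marker of the multiplexed CIS panel rather than a real target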
Procedure, shortened: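 Transient MRTU transfection of HepG2; 24 h compound treatment; TriZol RNA, oligo(dT) RT, reporter PCR, 6-FAM primer extension, HpaI cut, CE. Gain/loss of signal vs DMSO.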

[16] = ATG_M_06_CIS: Attagene CIS-FACTORIAL HepG2 Assay for M06 Transcription Factor (Internal Marker) (AID 2282950); conditions: HepG2 Attagene CIS-FACTORIAL M06 internal marker reporter; actives raise or lower the signal
Procedure, shortened: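 HepG2 liver cells, 24 h exposure. Reporter transcripts from transfected cis-element constructs quantified by RT-PCR/capillary electrophoresis fluorescence. Bidirectional curve fit against DMSO.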

[17] = target: Hepatocyte nuclear factor 6 (Homo sapiens) (UniProt Q9UBC0); test: ATG_HNF6_CIS: Attagene CIS-FACTORIAL HepG2 Assay for human Hepatocyte Nuclear Factor 6 (HNF6) (AID 2282952); conditions: HepG2 Attagene cis-factorial HNF6 reporter transcription; actives raise or lower the signal
Sequence of Hepatocyte nuclear factor 6 (Homo sapiens) (Q9UBC0 whole entry, looked up, the tested form may be a part): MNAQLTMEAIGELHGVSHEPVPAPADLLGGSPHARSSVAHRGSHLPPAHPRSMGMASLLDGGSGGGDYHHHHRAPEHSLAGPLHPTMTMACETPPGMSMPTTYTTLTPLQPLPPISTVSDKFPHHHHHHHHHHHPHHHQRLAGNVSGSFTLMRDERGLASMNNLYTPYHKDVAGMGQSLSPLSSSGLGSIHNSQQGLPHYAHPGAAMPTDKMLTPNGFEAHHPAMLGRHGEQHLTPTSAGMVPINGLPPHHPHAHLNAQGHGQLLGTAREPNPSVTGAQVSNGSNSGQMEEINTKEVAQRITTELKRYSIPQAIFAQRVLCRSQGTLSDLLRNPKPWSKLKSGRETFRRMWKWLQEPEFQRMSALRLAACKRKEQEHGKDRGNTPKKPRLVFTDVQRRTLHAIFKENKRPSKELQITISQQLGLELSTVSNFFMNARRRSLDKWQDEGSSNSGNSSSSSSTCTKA
Procedure, shortened: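 Readout: fluorescent reporter-transcript fragments resolved by capillary electrophoresis after RT-PCR, reflecting endogenous factor activity in transfected HepG2. Exposure 24 h. Gain or loss of signal fitted bidirectionally against DMSO.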

[18] = target: Heat shock factor protein 1 (Homo sapiens) (UniProt Q00613); test: ATG_HSE_CIS: Attagene CIS-FACTORIAL HepG2 Assay for human Heat Shock Transcription Factor 1 (HSE) (AID 2282953); conditions: HepG2 HSE cis-reporter, Attagene RNA transcription; actives raise or lower the signal
Sequence of Heat shock factor protein 1 (Homo sapiens) (Q00613 whole entry, looked up, the tested form may be a part): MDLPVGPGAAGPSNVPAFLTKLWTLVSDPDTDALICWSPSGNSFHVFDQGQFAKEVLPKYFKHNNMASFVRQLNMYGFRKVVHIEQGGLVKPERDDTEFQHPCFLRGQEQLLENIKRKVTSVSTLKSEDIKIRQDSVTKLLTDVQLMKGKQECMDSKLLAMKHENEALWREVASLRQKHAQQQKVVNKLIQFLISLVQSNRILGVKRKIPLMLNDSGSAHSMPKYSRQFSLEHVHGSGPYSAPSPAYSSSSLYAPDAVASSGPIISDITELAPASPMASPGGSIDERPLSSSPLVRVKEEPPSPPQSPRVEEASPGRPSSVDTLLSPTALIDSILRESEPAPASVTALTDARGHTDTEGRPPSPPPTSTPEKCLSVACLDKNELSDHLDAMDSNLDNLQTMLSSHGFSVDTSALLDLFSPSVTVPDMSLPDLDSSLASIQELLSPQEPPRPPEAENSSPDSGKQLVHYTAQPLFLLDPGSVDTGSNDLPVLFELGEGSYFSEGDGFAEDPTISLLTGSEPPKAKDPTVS
Procedure, shortened: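 Endogenous transcription factor activity captured via cis-promoter reporter units transfected into HepG2; treatment lasted 24 h. Fluorescence intensity of reporter fragments analysed with bidirectional curve fitting, DMSO baseline.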

[19] = ATG_MRE_CIS: Attagene CIS-FACTORIAL HepG2 Assay for human Metal Responsive Element (MRE) (AID 2282954); conditions: HepG2 MRE cis-reporter transcription, Attagene multiplex; actives raise or lower the signal
Procedure, shortened: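 Readout: capillary electrophoresis of 6-FAM-labelled, HpaI-digested RT-PCR reporter products. System: HepG2 cells carrying transient multiplexed cis reporters, dosed 24 h. Analysis: bidirectional fit, DMSO baseline.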

[20] = target: Hypoxia-inducible factor 1-alpha (Homo sapiens) (UniProt Q16665); test: ATG_HIF1a_CIS: Attagene CIS-FACTORIAL HepG2 Assay for human Hypoxia Inducible Factor 1 (HIF1A) (AID 2282951); conditions: HepG2 Attagene cis-factorial HIF1a reporter transcription; actives raise or lower the signal
Sequence of Hypoxia-inducible factor 1-alpha (Homo sapiens) (Q16665 whole entry, looked up): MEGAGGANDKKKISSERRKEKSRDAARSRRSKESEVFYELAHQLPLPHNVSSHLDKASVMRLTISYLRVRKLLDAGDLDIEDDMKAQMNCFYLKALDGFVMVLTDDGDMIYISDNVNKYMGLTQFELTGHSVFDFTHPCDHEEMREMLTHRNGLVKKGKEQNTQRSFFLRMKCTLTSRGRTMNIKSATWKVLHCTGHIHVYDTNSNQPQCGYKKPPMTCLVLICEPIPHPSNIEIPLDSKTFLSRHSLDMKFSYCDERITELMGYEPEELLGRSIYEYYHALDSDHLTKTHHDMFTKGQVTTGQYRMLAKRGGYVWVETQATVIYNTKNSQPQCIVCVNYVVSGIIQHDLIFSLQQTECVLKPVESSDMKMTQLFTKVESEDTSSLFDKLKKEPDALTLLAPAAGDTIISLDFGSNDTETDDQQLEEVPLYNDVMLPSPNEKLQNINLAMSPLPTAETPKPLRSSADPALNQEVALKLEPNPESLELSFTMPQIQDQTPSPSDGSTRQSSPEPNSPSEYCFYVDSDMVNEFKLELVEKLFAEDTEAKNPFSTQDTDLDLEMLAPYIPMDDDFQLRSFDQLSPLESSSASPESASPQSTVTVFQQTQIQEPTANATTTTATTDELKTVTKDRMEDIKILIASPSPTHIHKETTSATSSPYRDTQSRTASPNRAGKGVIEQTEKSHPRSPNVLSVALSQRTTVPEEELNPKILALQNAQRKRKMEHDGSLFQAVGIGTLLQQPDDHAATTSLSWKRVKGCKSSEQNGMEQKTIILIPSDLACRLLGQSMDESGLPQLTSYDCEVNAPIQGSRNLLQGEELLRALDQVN
Procedure, shortened: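 HepG2 cells transiently transfected with multiple cis-regulated reporter transcription units measure endogenous transcription factor activity. After 24 h exposure, reporter mRNA is quantified by RT-PCR with 6-FAM labelling, HpaI digestion and capillary electrophoresis. Bidirectional fitting against DMSO.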

Measured: AC50

O=C(Nc1ccc([N+](=O)[O-])cc1Cl)c1cc(Cl)ccc1O
active: [4] 894 nM | [19] 0.947 µM
not listed: [20]
inactive: all other assays above

O=C(c1ccccc1)C1CCCCC1
active: [6] 17.4 µM [middle of 4 runs]
inactive: all other assays above

Cc1nn(C)c(Oc2ccccc2)c1C=NOCc1ccc(C(=O)OC(C)(C)C)cc1
active: [4] 934 nM | [18] 9.45 µM | [19] 1.88 µM
inactive: all other assays above

O=C(O)C1(C(=O)Nc2ccc(Cl)cc2Cl)CC1
not listed: [13]
inactive: all other assays above

CCN(CC)C(=O)c1cccc(C)c1
inactive: all assays above

O=C(c1ccc(O)cc1O)c1ccc(O)cc1O
active: [6] 843 nM [middle of 4 runs] | [14] 100 µM | [18] 41.3 µM [middle of 4 runs]
inactive: [1] | [2] | [3] | [4] | [5] | [7] | [8] | [9] | [10] | [11] | [12] | [13] | [14] | [15] | [16] | [20] | [17] | [19]

CN(C)C(=O)Nc1ccc(Cl)c(Cl)c1
active: [4] 60300 nM | [20] 62.6 µM | [19] 77.4 µM
inactive: [1] | [2] | [3] | [4] | [5] | [6] | [7] | [8] | [9] | [10] | [11] | [13] | [14] | [15] | [16] | [20] | [17] | [18] | [19]

C[C@]12CC[C@@H]3c4ccc(O)cc4C[C@@H](CCCCCCCCCS(=O)CCCC(F)(F)C(F)(F)F)[C@H]3[C@@H]1CC[C@@H]2O (stereo not given in full)
inactive: [1] | [2] | [3] | [4] | [5] | [6] | [7] | [8] | [9] | [10] | [11] | [12] | [13] | [14] | [15] | [16] | [20] | [17] | [18] | [19]
active: [19] 1.39 µM

COC(=O)c1cccc(C)c1S(=O)(=O)NC(=O)Nc1nc(OCC(F)(F)F)nc(N(C)C)n1
inactive: all assays above

N#CSCSc1nc2ccccc2s1
inactive: [1] | [2] | [3] | [4] | [5] | [6] | [7] | [8] | [9] | [10] | [11] | [12] | [13] | [14] | [15] | [16] | [20] | [17] | [18] | [19]
active: [2] 6.89 µM | [14] 3.07 µM | [18] 18.1 µM

CC(C)CCCCCCc1ccc(O)cc1
inactive: [1] | [2] | [3] | [4] | [5] | [7] | [8] | [9] | [10] | [11] | [12] | [13] | [14] | [15] | [16] | [20] | [17] | [18] | [19]
active: [2] 17.6 µM and 16.8 µM and 15.6 µM | [4] 17.7 µM and 17.3 µM | [6] 644 nM [middle of 4 runs] | [7] 17.1 µM | [8] 21.8 µM | [9] 20.3 µM and 17.9 µM | [12] 17.9 µM | [14] 18.4 µM and 13.7 µM | [15] 18 µM and 17.2 µM | [18] 15.3 µM and 19.9 µM and 17 µM | [19] 16.3 µM and 17.6 µM
